esBAF inh – SWI/SNF esBAF complex inhibition; mouse ES cells, Bmi1-luciferase knock-in reporter, 24 h; 100% = twice the neutral-well signal; reporter increase, % at 12.5 µM; 2% of 350,000 active; in the data active = activation above about 40%; inconclusive = no clear call, values can overlap the other calls;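 note: 0% = median of the plate's neutral control wells and 100% = double that signal; a rise in the Bmi1 reporter signal indicates esBAF inhibition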
SMARCA2 activ – SMARCA2 function activation, primary screen | MG213 cells, MMTV-luciferase reporter, dexamethasone, overnight | activation, % at 9.1 µM | 1% of 370,000 active; in the data active = activation above about 7.8%;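 note: 0% = vehicle wells and 100% = reference activator wells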
Dyrk1A ADPGlo – Dyrk1A (rat) kinase inhibition | Q63470 | ADP-Glo luminescence, NFATc1 peptide | inhibition, % at 12.5 µM | 0.43% of 310,000 active | AID 504441; in the data active = inhibition above about 50%;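 note: plate controls were vehicle with enzyme for no effect and no enzyme for full effect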
Rtt109 Vps75 – C. albicans Rtt109 histone acetyltransferase inhibition | Q5AAJ8 | purified Rtt109/Vps75, ThioGlo CoA-SH fluorescence, 4 h | inhibition, % at 34.9 µM | 0.16% of 330,000 active;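 active = inhibition of at least 50% in every replicate; inconclusive = best replicate reaches 50% inhibition but some replicates fall short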
CDK5 inh – inhibitors of human CDK5/p35 kinase; 0.01% of 330,000 active; AID 488839; Recombinant CDK5/p35, ADP-Glo luminescence, 60 min; inhibition, % at 10 µM; Q00535+Q15078;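 active = highest replicate inhibition of at least 50% and at least 75% of replicates reaching 50%; inconclusive = only one of the two criteria met; inactive = both criteria failed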;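 note: plate controls were DMSO neutral control for no effect and GW8510 at 10 µM for full effect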
dFosB act-1 – enhances mouse delta FosB homodimer DNA binding. purified delta FosB, TAMRA-CDK5 oligo fluorescence polarization; percent of positive-control signal above neutral wells. activation, % at 25 µM. 0.99% of 340,000 active;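 active = mean activation above about 17%, with every replicate also reaching it, limit read from the data, passing the limit was not always enough; inconclusive = only one of the two conditions met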
Target sequence (P13346 whole entry, looked up): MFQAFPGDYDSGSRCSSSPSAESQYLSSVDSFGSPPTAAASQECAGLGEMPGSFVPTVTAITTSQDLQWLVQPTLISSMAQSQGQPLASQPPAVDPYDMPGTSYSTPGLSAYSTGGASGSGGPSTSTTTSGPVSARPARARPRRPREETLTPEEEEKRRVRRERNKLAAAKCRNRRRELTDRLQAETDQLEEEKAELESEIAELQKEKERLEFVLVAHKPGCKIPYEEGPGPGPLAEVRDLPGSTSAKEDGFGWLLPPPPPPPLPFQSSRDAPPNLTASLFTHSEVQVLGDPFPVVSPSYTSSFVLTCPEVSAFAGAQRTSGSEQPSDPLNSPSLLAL
dFosB act-2 – activators of mouse delta FosB homodimer DNA binding | shares compounds with dFosB act-1 | purified delta FosB, TAMRA-CDK5 oligo fluorescence polarization; normalised: neutral wells 0, positive control 100 | activation, % at 24.9 µM | 2,400 tested, under 10 active | AID 588690;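 active = highest replicate activation at or above 34% and every replicate reaching that threshold; inconclusive = meets only one of the two criteria; inactive = meets neither criterion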;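 note: higher polarization means more probe DNA bound by delta FosB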
An asterisk follows results filed as active; ? = inconclusive; / = no result given. An excerpt weighted towards active compounds, which were near 3.2% of everything screened.

SMILES	esBAF inh	SMARCA2 activ	Dyrk1A ADPGlo	Rtt109 Vps75	CDK5 inh	dFosB act-1	dFosB act-2
Cc1ccc2nc(-c3ccc(NC(=O)CSc4ccccc4)cc3)[nH]c2c1	-2	4	-7	8	1	25*	5
CC(C)NC(=O)N(C)C[C@@H]1Oc2cc(C#CC3CC3)ccc2S(=O)(=O)N([C@@H](C)CO)C[C@H]1C	-3	/	/	/	/	/	/
CC(=O)Nc1ccc(NC(=O)Cn2c(=O)n(-c3ccc(F)cc3)c(=O)c3oc4ccccc4c32)cc1	/	-2	-7	-2	-4	21*	1
O=C(CN1C(=O)S/C(=C\c2ccc(Cl)cc2)C1=O)NNC(=O)c1ccccc1O	/	-3	-5	/	-2	26*	2
C[C@@H]1CN([C@@H](C)CO)C(=O)c2cc(C#CC3(O)CCCC3)cnc2O[C@H]1CN(C)C(=O)Nc1ccc2c(c1)OCO2	21	/	/	/	/	/	/
O=C(CNC(=O)c1ccc2ccccc2c1)OCC(=O)N1CCN(S(=O)(=O)c2ccc3ccccc3c2)CC1	-5	-3	-3	6	-2	22*	-9
CCc1cccc2c(C(=O)COC(=O)c3ccccc3)c[nH]c12	/	1	-1	3	1	-3	/
Cc1cc(C(F)(F)F)c(C#N)c(SCC(=O)Nc2nc3cc(Br)ccc3s2)n1	/	-5	4	4	0	37*	7
C[C@@H]1CCCCO[C@H](CN(C)CC2CC2)[C@@H](C)CN([C@@H](C)CO)C(=O)c2cc(NS(=O)(=O)c3cccs3)ccc2O1	1	/	/	/	/	/	/
COc1ccc2nc(NC(=O)Nc3cccc4ccccc34)sc2c1	/	2	-5	-4	-1	57*	1
Cc1ccc(NC(=O)Cn2nnc(C(=O)NCCc3ccccc3)c2N)c(C)c1	-5	/	4	11	1	29*	-10
CN1CCN(C(=O)C[C@@H]2C[C@@H]3c4cc(NC(=O)Nc5ccc(F)cc5)ccc4O[C@@H]3[C@H](CO)O2)CC1	-2	/	/	/	/	/	/
CSc1ncc(-c2ccccc2)cn1	/	1	-1	-3	-1	2	/
C[C@@H]1CN([C@@H](C)CO)S(=O)(=O)c2ccc(-c3ccncc3)cc2O[C@H]1CN(C)C(=O)c1cccc(F)c1	4	/	/	/	/	/	/
Cc1cccn2c(=O)c3cc(C(=O)NCc4ccco4)c(=N)n(CCc4ccccc4)c3nc12	-9	5	-5	-30	-1	20*	-2
CCOC(=O)c1ccc(-n2ncc(C(=O)OCC)c2N)cc1	21	2	4	-17	-1	-16	/
Cc1ccc(C(=O)NCCNc2nc3cc(C)c(C)cc3cc2C)cc1	-9	-5	2	-1	1	41*	1
COc1ccc(N=C2S/C(=C\c3cc(C)n(C)c3C)C(=O)N2CC(C)C)cc1	2	0	-5	-1	-1	-10	/
Cc1ccc(Nc2nnc(SCc3nc4ccccc4c(=O)[nH]3)s2)cc1	0	4	14	-4	0	43*	-1
COc1ccc(Cl)cc1NC(=O)c1cc(-c2cc(C)ccc2O)n[nH]1	2	-2	2	3	1	2	/
Cc1ccc(S(=O)(=O)NCC[C@H]2CC[C@H](NS(=O)(=O)c3ccccc3Cl)[C@@H](CO)O2)cc1	7	/	/	/	/	/	/
COc1ccc(Cl)cc1NC(=O)NCc1ccc2c(c1)OCO2	/	-2	-4	-6	1	62*	5
CCN1CCN(Cc2ccc(NC(=O)c3ccc(C)c(NC(=O)c4nccn4C)c3)cc2C(F)(F)F)CC1	-6	0	4	5	0	-22	/
CCn1c(/C=C/N(C(C)=O)c2ccccc2)[n+](CC)c2ccc(Cl)cc21	/	0	-1	0	-1	-4	/
CO[C@@H]1CC[C@@H]2CCN(C)C(=O)C[C@H](c3ccccc3)CN(C)C(=O)c3cccc(C#N)c3OC[C@@H]1O2	0	/	/	/	/	/	/
C[C@H](CO)N1C[C@H](C)[C@H](CN(C)S(=O)(=O)c2ccc(Cl)cc2)Oc2ccc(NC(=O)c3ccncc3)cc2CC1=O	3	/	/	/	/	/	/
O=C(Cn1nc(C(=O)O)c2ccccc2c1=O)Nc1ccccc1C(F)(F)F	-6	-1	-5	-6	-1	78*	4
